Assay results as given in PubChem BioAssay AID1508600 (Functional Genomics Laboratory (NCATS/FGL), 2020).
Out of some 53,000 sequences screened, about 3,700 (7%) were called active. The sample as a whole holds a higher share of actives than the screen did. A number with no mark means an inactive call.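 Rule for the calls: active = gene knockdowns whose robust z-score for IL-1 alpha signal is at least 2 or at most -2, so actives lie on both sides; inactive = the rest.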

Test: Components of the Cytosolic LPS Sensing Pathway: Gene Identification via Genome-wide siRNA Screen;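 note: robust z of the log signal after scaling to non-targeting control siRNA wells of the plate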
Conditions: RAW264.7 macrophages, IL-1a HTRF, actives lie on both sides, screened at 100 nM (by protocol), cells primed 5 h with Pam3CSK4 first
Procedure, shortened: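 Cells (RAW264.7, 1×10^4 per well) were transfected with siRNA at 100 nM and cultured 48h at 37 degrees C. Pam3CSK4 was added for 5 hours; LipidA transfection followed for 24 hour. IL-1a was then measured by HTRF.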

Which z-score does the source give for GGAAUCUCCACCAUACAGGTT against Vmn1r26 here?
The z-score was -0.263.

With CGGCGUGUUUAUUUGCUAUTT against Rab27a as the sequence, how does the z-score read?
The z-score was -1.38.

Which z-score does the source give for GGGCCUCUUCCUUAAGCAUTT against Snx8 here?
Its z-score is -0.382.

Which z-score does the source give for GGACACAGACAAUGAAAUGTT against Fetub here?
The z-score was -2.35 (active).

For GCUGUUUUGUCUCCAGCCCTT against Zbtb20, which z-score is on record?
The z-score was -0.118.

For GGUCCAUACUCCUAAAGAATT against Mpzl1, which z-score is on record?
Its z-score is -0.727.

With GGUGCUCAAAUCCUCUUGATT against Ctps as the sequence, how does the z-score read?
The z-score was -0.0545.

Which z-score does the source give for GGUGUACCCUGAAUUUGAATT against Wdr62 here?
The z-score was -1.67.

Which z-score does the source give for GGAGUAUGAUAAUGAACCATT against Areg here?
Its z-score is -0.0698.

Which z-score does the source give for GGGCAUACAUAUAACCUAUTT against Fermt2 here?
Its z-score is -0.285.

For GGGCAAAAGUACUUUGACUTT against Ensa, which z-score is on record?
Its z-score is 2.2 (active).

Which z-score does the source give for GGAGGUUACCUUCUACAGCTT against Cxcr2 here?
Its z-score is 0.694.

With GGAUCUAUGGGUAUCCUGCTT against Adam1a as the sequence, how does the z-score read?
The z-score was -1.8.

Which z-score does the source give for GGAUUACAGAAGCCCACACTT against Plekhn1 here?
The z-score was -0.719.

For GGACGUGUUCGGAAACCUATT against Psmc3ip, which z-score is on record?
The z-score was 0.134.

For GGUUUGUCAACAAGUGUCATT against Dicer1, which z-score is on record?
The z-score was -2.17 (active).

Which z-score does the source give for GGCUGAUCCAUUUUCACAATT against Adam6a here?
Its z-score is -2.77 (active).

With GGAUGGUAACCAUCAUAUUTT against Vmn1r54 as the sequence, how does the z-score read?
The z-score was -0.887.

For GCUCCUGGUCUCAUUUACATT against Taf9b, which z-score is on record?
The z-score was -0.386.

For GGACUGAGAACCAAAGCUGTT against D630044L22Rik, which z-score is on record?
Its z-score is -3.15 (active).

Which z-score does the source give for GGUCGUCUGAUUUUUGAUATT against Atp1a1 here?
Its z-score is 0.391.

Which z-score does the source give for GCUACUGCAGUAUACAUUGTT against Olfr869 here?
The z-score was 2.21 (active).

For GGUACAAAGACUGACGAGUTT against Gnptg, which z-score is on record?
Its z-score is 0.00278.

For GACCUUCGUUAGCAUUACGTT against Pfn1, which z-score is on record?
The z-score was 0.65.

Which z-score does the source give for GGUCCAUGCUCUCAUGAGUTT against Batf2 here?
The z-score was -1.34.

For CCAAAGCCUGAAAUGGUGGTT against Cxcr4, which z-score is on record?
The z-score was -2.36 (active).

Which z-score does the source give for GAUUGUCACCACCUUAAGATT against Chchd5 here?
Its z-score is -0.964.

For GGACUUCUACCCAGCGAUATT against P3h4, which z-score is on record?
The z-score was -0.536.

With GGUCUACCAUGACACACGUTT against Prrg2 as the sequence, how does the z-score read?
The z-score was 0.519.

For GAGUGUCUUGAACACAGCCTT against Olfr635, which z-score is on record?
Its z-score is -0.0711.

For CCUGUCUGUUUGAGGACGUTT against Adora2a, which z-score is on record?
Its z-score is -0.701.

With GGACCCAUUGGUCAUCAUATT against Tent5b as the sequence, how does the z-score read?
The z-score was 0.18.

With GGUUCCAUCUUCUCAGGACTT against Olfr395 as the sequence, how does the z-score read?
Its z-score is 1.01.

With GGAGAGACUCAGGAGUUUUTT against Rnd2 as the sequence, how does the z-score read?
The z-score was 2.74 (active).

For GGAGUCAAAAAAAAUGCAATT against Ribc1, which z-score is on record?
The z-score was 1.17.

Which z-score does the source give for CCGAGUAAUUGGAAGUGGUTT against Ldha here?
The z-score was 2.08 (active).

For GGAAGAUAACCAUUUUGAATT against Setd4, which z-score is on record?
The z-score was -0.777.

For GCGGAAGUCGACCUUUGAUTT against Cd164, which z-score is on record?
The z-score was -0.238.

For GGUGCCAAUCCUUUGGACATT against 4930590J08Rik, which z-score is on record?
The z-score was 3 (active).

With GGAGAGAAUCAGAGAGAACTT against Akr1c18 as the sequence, how does the z-score read?
Its z-score is 0.276.

For GGUGUUCUACUGUGCAUUATT against 9330132A10Rik, which z-score is on record?
The z-score was 0.578.

Which z-score does the source give for GGACAAGACCAUCUUCGAUTT against Sectm1a here?
The z-score was 0.21.

For GGUUGGUGAUGGCACAAACTT against Cct8, which z-score is on record?
The z-score was -0.469.

Which z-score does the source give for GGUUGUUGGAAAAGAUGAATT against Ids here?
The z-score was -1.55.

For GCCCGACCUGUUGAGAAGATT against Znhit3, which z-score is on record?
Its z-score is 1.43.

Which z-score does the source give for CCAACCAGACUUAUUUAAUTT against Zfp37 here?
Its z-score is 1.61.

For GGUCUAGCUCUGAAACAUCTT against Pms2, which z-score is on record?
The z-score was 2.27 (active).

For GGUACUUUCGCAUCCUGCATT against Rnaseh2b, which z-score is on record?
Its z-score is -0.397.

Which z-score does the source give for GCUGUAAACCGAAUCAAAGTT against Khdc4 here?
The z-score was 0.0586.

With GGGAGAGCUGCUGUUUUUCTT against Rxfp3 as the sequence, how does the z-score read?
The z-score was 1.46.

For GGAAGUUACUGUUGAGUAGTT against Olfr114, which z-score is on record?
The z-score was 0.209.

Which z-score does the source give for CCCAACAACCAACUAUUUUTT against Kcna1 here?
Its z-score is 3.36 (active).

For GAAGGAAGAAUAUUGGCCCTT against Il17rd, which z-score is on record?
The z-score was -1.88.

Which z-score does the source give for CGUAGACUUAACCUACAAATT against Dync2h1 here?
The z-score was 1.88.

For GGAGGUGGAUCAAAUGGCATT against Gnrh1, which z-score is on record?
The z-score was -0.667.

With GGGAAUAGCAAACUUAUCUTT against Nfil3 as the sequence, how does the z-score read?
Its z-score is -0.688.

With CCUUUGAGCCAGUUAUUUATT against Slc25a27 as the sequence, how does the z-score read?
The z-score was 0.366.

Which z-score does the source give for CCAUAAAUCAUGAACUGGUTT against Sesn3 here?
The z-score was -1.41.

For CCAGCCUCUUCUAAUACACTT against Preb, which z-score is on record?
The z-score was -0.413.

For CCUCAAUCAAAAUGUAAGUTT against Atp6v0a2, which z-score is on record?
The z-score was 0.456.

Which z-score does the source give for CGAACUGAAGGUUUUCAAUTT against Knstrn here?
Its z-score is 0.422.

For GGAAGGACAGACAGACAAGTT against Pxt1, which z-score is on record?
Its z-score is 0.165.

For GCCCAACUAAGCAAUAAUATT against Fam216b, which z-score is on record?
Its z-score is 0.395.

With GCAACUGAACCUUCUGCUATT against Morn2 as the sequence, how does the z-score read?
Its z-score is -1.7.

Which z-score does the source give for GCCAUUGCUAUCCAUCGUGTT against Ddx39b here?
Its z-score is -2.57 (active).

For GGGAGCUCCAUUUAAAUUATT against Cnot6, which z-score is on record?
Its z-score is -0.516.

Which z-score does the source give for GGAAGGAGGGUAUGUGGUUTT against Lgals9 here?
The z-score was -0.346.

Which z-score does the source give for GGUAAAACAGAGGAGUCGGTT against Scaf1 here?
The z-score was -0.444.

Which z-score does the source give for CGAAACUGGUCUUUAUACUTT against Tigd4 here?
The z-score was -1.27.

With GGUGAUUGACAGAUUCUGATT against Nr4a1 as the sequence, how does the z-score read?
The z-score was -0.613.

With GGUAUUCCUGUCUCAGGUCTT against Matn1 as the sequence, how does the z-score read?
Its z-score is -0.59.

Which z-score does the source give for GAGUGUCCGAUAGACCGUUTT against Rbm4 here?
The z-score was -0.429.

With GGCACAAGAUUAUUUAAGUTT against Tmem68 as the sequence, how does the z-score read?
Its z-score is 0.362.

With GGAAGAGUGCGUUUACCUUTT against Rrp12 as the sequence, how does the z-score read?
Its z-score is 0.388.

With GGUCUCUUUCAUGCUCGCATT against Agr3 as the sequence, how does the z-score read?
Its z-score is 3.06 (active).

For GGUUGAAAAGUAUCAAAGATT against Pus7l, which z-score is on record?
Its z-score is -0.359.

With GGCCUUUGCACGUGGAUUGTT against Zfp420 as the sequence, how does the z-score read?
The z-score was -0.221.

With GCCAUGCAAAUCGAUGGGUTT against Rora as the sequence, how does the z-score read?
Its z-score is -2.69 (active).

For GGUAUUGAGUAUCUUAGGUTT against Atf7, which z-score is on record?
Its z-score is -0.543.

Which z-score does the source give for GGCUACAGCAAGAAGACUUTT against Ctsw here?
Its z-score is 3.08 (active).

For GCAUGUAGUUCAUCAGUACTT against Tubgcp5, which z-score is on record?
The z-score was 0.874.

Which z-score does the source give for GGAGCUCGAAAAAUUUCAATT against Igfl3 here?
The z-score was 2.13 (active).

Which z-score does the source give for GGAAAGAGUCAUGGAAAUATT against Supt16 here?
The z-score was 0.55.

With GGUUAGUCGACAGAAACAATT against Poteg as the sequence, how does the z-score read?
The z-score was -1.11.

With GCCAGAAUGGACUUGAGAATT against Vmn1r227 as the sequence, how does the z-score read?
Its z-score is -1.21.

With GGUUUCCUUUAUCAAGAAGTT against Snrnp25 as the sequence, how does the z-score read?
The z-score was -0.00388.

For GGUGUCAGAGGUAUUUUCATT against Bik, which z-score is on record?
The z-score was -0.0455.

Which z-score does the source give for CCCAGAACGGGAUGAUUCUTT against Trex2 here?
Its z-score is 2.77 (active).

With GGAUGAUGUUCCCAUGCAATT against Cdca7l as the sequence, how does the z-score read?
Its z-score is -0.45.

Which z-score does the source give for GCUUGAAUCCGAUUUGUUATT against Gramd1c here?
Its z-score is 0.296.

With GGCAUAUGUUGAAACUAUUTT against Sel1l3 as the sequence, how does the z-score read?
Its z-score is 1.29.

For GGAAGUAGCCCAGAAGUGUTT against Rad51d, which z-score is on record?
Its z-score is -0.337.

Which z-score does the source give for GGAAGCCUACCUUUAUAUUTT against Slc2a3 here?
The z-score was 0.458.

For CCAUAGCUCUGGAAUGGUGTT against Kcnt1, which z-score is on record?
The z-score was -2.59 (active).

For GGGACUGGCACCAUUUGUUTT against Cetn4, which z-score is on record?
Its z-score is -0.289.

With GCAUUAUUCAUAUGUUGGUTT against Fpr-rs4 as the sequence, how does the z-score read?
The z-score was -0.318.

For GGAGAAGAAAGAAAAGCUUTT against Nusap1, which z-score is on record?
Its z-score is -1.74.

For CCUAUAAAUGUCCUUAGUCTT against Ccdc115, which z-score is on record?
The z-score was 0.127.

For GGACGGUAACAACUACAAUTT against Polg, which z-score is on record?
The z-score was 1.63.

For GGCGCACAAAGCUGUUCUUTT against Zbtb43, which z-score is on record?
Its z-score is -0.87.

Which z-score does the source give for GCAGAUGUAAAUAGCAAAATT against Apc here?
The z-score was 0.955.

For GGUGGUCAGGAAAUGAGUCTT against Lrch4, which z-score is on record?
Its z-score is 2.09 (active).

For CCUUGCUACUCUGAUAACGTT against Tmeff1, which z-score is on record?
The z-score was 0.761.

Which z-score does the source give for CGACAGAGGAAGGUAUUGGTT against Gcsh here?
The z-score was -2.95 (active).

For GAACGUGCAGCUGACAGAGTT against Ppp1ca, which z-score is on record?
The z-score was -1.03.

With GGAUGCUCAUGGACCUUUGTT against Olfr1122 as the sequence, how does the z-score read?
Its z-score is 0.931.

With GGUCCUAGGUACAAUCACUTT against Slfn10-ps as the sequence, how does the z-score read?
Its z-score is -2.58 (active).

With GGGUCAAGUUUACAGAUGATT against Luc7l as the sequence, how does the z-score read?
The z-score was 0.0159.
